The values below come from PubChem BioAssay (NCI).

Each structure is given as a SMILES string. About 83,000 compounds went through this panel and 20% of them were active in at least one assay; those are over-represented in the sample as a whole.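 In brief: 96-well plates, 48 h treatment, single concentration, percent growth endpoint.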 A number with no mark means an inactive call. The source made the active and inactive calls. Rule for the calls: active = growth percent below 10; inactive = the rest.

What all share (assay): NCI-60 one-dose screen, 48 h (100 = growth as untreated, 0 = no growth, -100 = all killed)
Experiment [1] deals with BT-549 breast. As to conditions: 10 µM unless noted.
Experiment [2] relates to MDA-MB-435 melanoma. As to conditions: 10 µM unless noted.
Experiment [3] concerns SW-620 colon. As to conditions: 10 µM unless noted.
For experiment [4], the system named is MCF7 breast. Conditions: 10 µM.
Experiment [5] relates to HCT-116 colon. As to conditions: 10 µM unless noted.
For experiment [6], the system named is HCC-2998 colon. Conditions: 10 µM unless noted.
The subject of experiment [7] is KM12 colon. Conditions: 10 µM unless noted.

Take `COc1ccc(/C=C2\N=C(c3ccccc3)N(c3ccc(-c4nc5ccc(C)cc5s4)cc3)C2=O)cc1`: the growth was 92.8% in experiment [1]; 86.9% in experiment [2]; 101% in experiment [3]; 77.1% in experiment [4]; 85.9% in experiment [5]; 96% in experiment [6]. Besides, the growth in experiment [7] is 72.1%.
With `COc1c(B(O)O)cccc1-c1nc2ccc3n[nH]c(F)c3c2c2c1CCCC2`, the growth in experiment [1] is 5.08% (active); in experiment [2] it was 88.3%; in experiment [3], 59.7%; in experiment [4], 61.5%; in experiment [5], 43.9%; in experiment [7], 40.7%.
Turning to `Oc1c(C(Nc2ccccn2)c2cccc(Oc3ccccc3)c2)ccc2cccnc12` (configuration not stated), the growth in experiment [1] is -74.5% (active); in experiment [2], -90.1% (active); in experiment [3], -88% (active); in experiment [4], -83% (active); in experiment [5], -85.3% (active); in experiment [6], -84.5% (active). Also, in experiment [7], the growth was -89.9% (active).
Turning to `CCN1C(=O)N(c2ccccc2)C2NN=c3s/c(=C4\C(=O)N(C(C)C)c5ccccc54)c(=O)n3C21` (configuration not stated), the growth in experiment [1] is 12.7%; in experiment [2], -21.2% (active); in experiment [3] it was 35.2%; in experiment [4], 20.6%; in experiment [5], 4.19% (active); in experiment [7] it was 14.5%.
As to `CC1(O)COCCCCOc2c(CN)cccc2NC(=O)c2nc(cnc2N)-c2ccc(cc2)S(=O)(=O)C(C)(C)C1` (configuration not stated), the growth in experiment [1] is 85.4%; in experiment [2], -93.4% (active); in experiment [3], -64.2% (active); in experiment [4] it was -79.4% (active); in experiment [5], -56.5% (active); in experiment [6], -1.91% (active). Moreover, the growth in experiment [7] was -72.7% (active).
`COc1cccc(/C=C/C(=O)c2c(C)nc3ccccc3c2/C=C/c2ccccc2)c1OC`: the growth in experiment [1] was 29.4%; in experiment [2], 15.1%; in experiment [3], 13.2%; in experiment [4], 13.9%; in experiment [5] it was 4.08% (active); in experiment [7] it was 26.6%.
`O=C(/C=C/c1ccc(F)cc1)c1ccc(Nc2nc(NCCO)nc(Nc3ccc(Cl)cc3)n2)cc1`: the growth in experiment [1] is 72%; in experiment [2], 74.5%; in experiment [3], 46.3%; in experiment [4], 4.3% (active); in experiment [5], 8.67% (active); in experiment [7] it was 25.5%.
Take `O=C(N=Nc1c(O)[nH]c2ccccc12)c1oc2ccccc2c1CN1CCN(c2ccccc2)CC1`: the growth is 11.4% in experiment [1]; 26.3% in experiment [2]; 0.43% (active) in experiment [3]; -22.7% (active) in experiment [4]; -53.1% (active) in experiment [5]; 33.6% in experiment [6]. Besides, the growth in experiment [7] was 23.1%.
With `O=CCCCC(O)C=O` (configuration not stated), the growth in experiment [1] is 112%; in experiment [2], 105%; in experiment [3] it was 96.9%; in experiment [4] it was 98.9%; in experiment [5], 109%; in experiment [7] it was 103%.
As for `O=C1/C(=C/c2cccc(O)c2)COc2ccc(O)cc21`, the growth is 98.1% in experiment [1]; 60.3% in experiment [2]; 9.65% (active) in experiment [3]; 14% in experiment [4]; 10.1% in experiment [5]; 103% in experiment [6]. In addition, the growth in experiment [7] was 20.9%.
As to `CCN1C(=O)N(CC)C2C1NN=c1s/c(=C3\C(=O)N(CC(C)(C)C)c4ccccc43)c(=O)n12` (configuration not stated), the growth in experiment [1] was 21.7%; in experiment [2], -21.3% (active); in experiment [3], 42.8%; in experiment [4] it was 20.2%; in experiment [5] it was 7.62% (active); in experiment [6] it was 26.7%. For the same molecule, the growth in experiment [7] is 17.6%.
With `COc1cc(/C=C2\CN(C)C/C(=C\c3cc(CN4CCOCC4)c(O)c(OC)c3)C2=O)cc(CN2CCOCC2)c1O`, the growth in experiment [1] was 94%; in experiment [2], 29.2%; in experiment [3], 48%; in experiment [4], 19.5%; in experiment [5], 21.1%; in experiment [6], 91%. Further, in experiment [7], the growth is 37.4%.
In the case of `CCN1CCN(C(=S)SCC(=O)Nc2nc3ccc(C)cc3s2)CC1`, the growth in experiment [1] was 108%; in experiment [2], 116%; in experiment [3], 109%; in experiment [4], 105%; in experiment [5], 94.7%; in experiment [7], 108%.
`O=C(Nc1ccc(N2CCNCC2)cn1)c1[nH]ncc1Nc1ncnc2sc3c(c12)CCC3`: the growth in experiment [1] is 85.4%; in experiment [2], -63.2% (active); in experiment [3] it was -76.1% (active); in experiment [4] it was -34% (active); in experiment [5], -75% (active); in experiment [7] it was 53.4%.
Turning to `c1ccc(CNc2nc(Nc3ccccc3)nc3ccccc23)cc1`, the growth is 89.2% in experiment [1]; 11.7% in experiment [2]; 56.1% in experiment [3]; 56.9% in experiment [4]; 58.2% in experiment [5]; 37.2% in experiment [6]. Moreover, in experiment [7], the growth is 71.8%.
Take `COc1ccc(-c2cn[nH]c2-c2ccc(OC)c(O)c2)cc1`: the growth in experiment [1] was 74.1%; in experiment [2] it was 3.35% (active); in experiment [3], 38%; in experiment [4], 35.4%; in experiment [5], 61.4%; in experiment [6], 85.8%. The growth in experiment [7] was 44.8%.
Consider `Cc1ccc(F)cc1NC(=O)c1cc(Cl)ccc1Nc1ccccc1`, for which the growth in experiment [1] is 86.2%; in experiment [2], 59.5%; in experiment [3], 57.5%; in experiment [4] it was 29.7%; in experiment [5], 30.9%; in experiment [7], 37.1%.
On to `O=C1OC(c2ccccc2)(c2ccccc2)c2ccsc21`, for which the growth in experiment [1] is 104%; in experiment [2], 108%; in experiment [3], 97.4%; in experiment [4], 104%; in experiment [5] it was 103%; in experiment [7], 99.1%.
